The values below come from publication PMC7862700, “An all-to-all approach to the identification of sequence-specific readers for epigenetic DNA modifications on cytosine”.

Common to all, as to assay: DAPPL (digital affinity profiling via proximity ligation, sequencing); 10 mM Tris-HCl pH 7.5, 50 mM NaCl, 1 mM DTT, 4% glycerol, room temperature, 30 min; GST-TFs on glutathione beads, 16-mer random dsDNA library, 0.1% formaldehyde crosslink after washing; high values mean tight binding
Details in all cases: protein: recombinant; tags: N-terminal GST; dsDNA, one strand shown

The target of one experiment is T1, ERF (Homo sapiens, UniProt P50548 1-548).
T1 sequence: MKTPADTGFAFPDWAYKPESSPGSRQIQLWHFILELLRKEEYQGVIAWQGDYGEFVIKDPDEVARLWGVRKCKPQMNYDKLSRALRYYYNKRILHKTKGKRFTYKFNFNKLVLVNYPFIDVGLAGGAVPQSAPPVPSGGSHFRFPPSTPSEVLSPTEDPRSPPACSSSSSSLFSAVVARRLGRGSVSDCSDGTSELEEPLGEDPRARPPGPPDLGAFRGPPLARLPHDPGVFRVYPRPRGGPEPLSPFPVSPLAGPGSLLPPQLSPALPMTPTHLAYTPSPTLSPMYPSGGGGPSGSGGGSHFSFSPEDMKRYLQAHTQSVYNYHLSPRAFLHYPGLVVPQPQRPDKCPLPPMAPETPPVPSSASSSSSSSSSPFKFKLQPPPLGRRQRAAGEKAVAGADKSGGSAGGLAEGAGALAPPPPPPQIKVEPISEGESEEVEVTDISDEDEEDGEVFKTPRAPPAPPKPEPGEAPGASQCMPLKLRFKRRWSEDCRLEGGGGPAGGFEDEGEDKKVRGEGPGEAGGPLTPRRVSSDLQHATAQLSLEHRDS
An outline of the steps: (§1)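 A tag-only sample was pooled with DNA-barcoded human transcription factors that had been expressed in yeast as GST fusions and captured on glutathione beads. The pools were incubated for 30 min at room temperature with 200 nmole of a random double-stranded 16-mer DNA library in Tris/NaCl/DTT/glycerol buffer, then washed, crosslinked with 0.1% formaldehyde, proximity-ligated (BsaI/T4 ligase, 1 h, 37 °C), PCR-amplified and sequenced on an Illumina NextSeq500. Binding signal is each hexamer's read frequency for a factor divided by its frequency for the tag-only sample.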

A further experiment deals with T2, ETV3L (Homo sapiens, UniProt Q6ZN32 1-361).
T2 sequence: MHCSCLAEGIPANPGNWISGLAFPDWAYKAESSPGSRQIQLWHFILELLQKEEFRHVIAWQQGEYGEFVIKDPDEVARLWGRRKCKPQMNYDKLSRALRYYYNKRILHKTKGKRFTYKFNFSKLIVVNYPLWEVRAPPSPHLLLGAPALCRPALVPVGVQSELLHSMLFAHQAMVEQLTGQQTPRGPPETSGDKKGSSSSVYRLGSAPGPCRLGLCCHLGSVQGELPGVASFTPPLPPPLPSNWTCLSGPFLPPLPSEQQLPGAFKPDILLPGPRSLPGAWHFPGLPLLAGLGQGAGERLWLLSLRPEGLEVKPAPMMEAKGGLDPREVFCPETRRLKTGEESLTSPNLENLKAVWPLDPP
The gist of the method:
as §1

The target in a further experiment is T3, ETS2 (Homo sapiens, UniProt P15036 1-469).
T3 sequence: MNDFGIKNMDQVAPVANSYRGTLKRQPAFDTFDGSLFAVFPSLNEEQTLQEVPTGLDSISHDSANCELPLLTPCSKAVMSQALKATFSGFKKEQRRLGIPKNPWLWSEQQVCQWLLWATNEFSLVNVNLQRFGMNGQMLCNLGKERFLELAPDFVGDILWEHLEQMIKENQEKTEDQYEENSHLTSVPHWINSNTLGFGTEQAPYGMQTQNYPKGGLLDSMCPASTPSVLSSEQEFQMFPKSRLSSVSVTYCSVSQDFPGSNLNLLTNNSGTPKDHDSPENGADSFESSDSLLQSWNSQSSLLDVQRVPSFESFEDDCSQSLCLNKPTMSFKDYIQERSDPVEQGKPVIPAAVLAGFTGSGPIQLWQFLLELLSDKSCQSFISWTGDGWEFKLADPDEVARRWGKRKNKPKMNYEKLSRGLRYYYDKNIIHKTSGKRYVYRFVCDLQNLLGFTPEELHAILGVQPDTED
An outline of the steps: as §1

Another experiment addresses T4, ELF5 (Homo sapiens, UniProt Q9UKW6-2 1-255).
T4 sequence: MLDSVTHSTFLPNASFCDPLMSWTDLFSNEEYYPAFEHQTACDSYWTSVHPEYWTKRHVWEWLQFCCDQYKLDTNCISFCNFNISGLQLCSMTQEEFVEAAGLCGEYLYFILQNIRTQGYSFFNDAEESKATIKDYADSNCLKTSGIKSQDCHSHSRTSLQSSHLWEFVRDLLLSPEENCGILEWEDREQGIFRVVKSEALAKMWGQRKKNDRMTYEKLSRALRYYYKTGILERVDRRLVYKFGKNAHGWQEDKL
An outline of the steps: as §1

A further experiment deals with T5, ETV3 (Homo sapiens, UniProt P41162-2 1-143).
T5 sequence: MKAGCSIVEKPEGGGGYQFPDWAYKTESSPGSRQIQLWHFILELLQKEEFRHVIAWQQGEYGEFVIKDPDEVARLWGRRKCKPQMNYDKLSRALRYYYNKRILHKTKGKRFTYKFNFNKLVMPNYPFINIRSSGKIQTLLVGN
An outline of the steps: as §1

The target of the next experiment is ETV6 (Homo sapiens, UniProt P41212 1-452). An outline of the steps:
as §1

Another experiment deals with T6, ETV7 (Homo sapiens, UniProt Q9Y603 1-341).
T6 sequence: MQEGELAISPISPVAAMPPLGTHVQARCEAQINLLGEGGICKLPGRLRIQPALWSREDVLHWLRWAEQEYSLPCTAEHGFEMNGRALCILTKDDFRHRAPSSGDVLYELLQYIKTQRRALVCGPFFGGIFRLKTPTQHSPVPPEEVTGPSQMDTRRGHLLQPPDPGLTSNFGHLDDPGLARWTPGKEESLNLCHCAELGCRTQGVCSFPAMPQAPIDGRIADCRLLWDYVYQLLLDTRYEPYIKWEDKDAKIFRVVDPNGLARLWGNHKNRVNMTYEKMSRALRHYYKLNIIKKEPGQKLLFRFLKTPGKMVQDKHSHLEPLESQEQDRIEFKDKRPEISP
The gist of the method:
as §1

A further experiment deals with T7, SPDEF (Homo sapiens, UniProt O95238 1-335).
T7 sequence: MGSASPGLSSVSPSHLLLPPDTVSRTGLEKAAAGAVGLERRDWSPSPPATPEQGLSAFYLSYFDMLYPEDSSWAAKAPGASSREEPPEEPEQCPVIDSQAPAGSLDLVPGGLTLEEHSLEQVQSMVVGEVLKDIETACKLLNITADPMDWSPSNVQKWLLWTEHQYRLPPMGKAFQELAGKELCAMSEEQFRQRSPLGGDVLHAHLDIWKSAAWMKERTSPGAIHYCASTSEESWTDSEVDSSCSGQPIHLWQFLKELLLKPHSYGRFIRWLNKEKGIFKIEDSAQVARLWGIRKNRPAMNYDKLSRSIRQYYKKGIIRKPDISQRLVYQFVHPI
The gist of the method:
as §1

ETV6, sequence (P41212 whole entry): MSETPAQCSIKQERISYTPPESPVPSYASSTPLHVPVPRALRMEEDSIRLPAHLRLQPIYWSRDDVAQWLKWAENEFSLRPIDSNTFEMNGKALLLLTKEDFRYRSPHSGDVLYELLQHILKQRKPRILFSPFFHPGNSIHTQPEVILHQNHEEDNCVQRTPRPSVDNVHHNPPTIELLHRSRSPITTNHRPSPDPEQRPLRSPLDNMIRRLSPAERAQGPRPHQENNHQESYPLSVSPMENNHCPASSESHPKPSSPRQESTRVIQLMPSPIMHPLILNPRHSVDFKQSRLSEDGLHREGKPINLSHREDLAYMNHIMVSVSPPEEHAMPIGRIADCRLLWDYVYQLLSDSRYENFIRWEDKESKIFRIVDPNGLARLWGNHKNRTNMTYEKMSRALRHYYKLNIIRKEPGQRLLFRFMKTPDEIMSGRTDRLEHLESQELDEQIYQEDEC

On to CTATAG, for which the binding signal is 1.03 fold enrichment (6-mer frequency, TF over GST control) in the experiment with ERF; 1.05 fold enrichment (6-mer frequency, TF over GST control) with ETV3L; 1 fold enrichment (6-mer frequency, TF over GST control) with ETS2; 1.05 fold enrichment (6-mer frequency, TF over GST control) in the experiment with ELF5; 1.09 fold enrichment (6-mer frequency, TF over GST control) with ETV3; 1.04 fold enrichment (6-mer frequency, TF over GST control) with ETV6.
Take GCACTG: the binding signal in the experiment with ERF was 1.04 fold enrichment (6-mer frequency, TF over GST control); with ETV3L, 1.07 fold enrichment (6-mer frequency, TF over GST control); in the experiment with ETS2, 1.07 fold enrichment (6-mer frequency, TF over GST control); in the experiment with ETV7, 1.11 fold enrichment (6-mer frequency, TF over GST control); with ETV3, 1.12 fold enrichment (6-mer frequency, TF over GST control); with ETV6, 1.09 fold enrichment (6-mer frequency, TF over GST control).
AGCCTA: the binding signal in the experiment with ERF is 1.12 fold enrichment (6-mer frequency, TF over GST control); in the experiment with ETV3L, 1.09 fold enrichment (6-mer frequency, TF over GST control); with ETS2, 1.04 fold enrichment (6-mer frequency, TF over GST control); with ETV7, 1.13 fold enrichment (6-mer frequency, TF over GST control); with ETV3 it was 1.1 fold enrichment (6-mer frequency, TF over GST control).
In the case of TGCGCG, the binding signal is 1.24 fold enrichment (6-mer frequency, TF over GST control) with ERF; 1.02 fold enrichment (6-mer frequency, TF over GST control) with ETV3L; 1.23 fold enrichment (6-mer frequency, TF over GST control) with ETV7; 1.01 fold enrichment (6-mer frequency, TF over GST control) in the experiment with ELF5; 1.03 fold enrichment (6-mer frequency, TF over GST control) with ETV3; 1.14 fold enrichment (6-mer frequency, TF over GST control) with ETV6.
As for TATCAA, the binding signal with ERF was 1.08 fold enrichment (6-mer frequency, TF over GST control); with ETV3L, 1.06 fold enrichment (6-mer frequency, TF over GST control); with ETS2, 1.05 fold enrichment (6-mer frequency, TF over GST control); in the experiment with ETV7 it was 1.09 fold enrichment (6-mer frequency, TF over GST control); in the experiment with ETV3 it was 1.04 fold enrichment (6-mer frequency, TF over GST control).
Turning to TAGGTC, the binding signal in the experiment with ERF is 1.01 fold enrichment (6-mer frequency, TF over GST control); with ETV3L, 1.02 fold enrichment (6-mer frequency, TF over GST control); with SPDEF it was 1.05 fold enrichment (6-mer frequency, TF over GST control); with ETV7, 1.11 fold enrichment (6-mer frequency, TF over GST control); in the experiment with ELF5, 1.02 fold enrichment (6-mer frequency, TF over GST control); in the experiment with ETV3, 1.04 fold enrichment (6-mer frequency, TF over GST control).
With AACCCA, the binding signal is 1.1 fold enrichment (6-mer frequency, TF over GST control) with ERF; 1.06 fold enrichment (6-mer frequency, TF over GST control) with ETV3L; 1.04 fold enrichment (6-mer frequency, TF over GST control) with ETS2; 1.14 fold enrichment (6-mer frequency, TF over GST control) with ETV7; 1.05 fold enrichment (6-mer frequency, TF over GST control) in the experiment with ELF5; 1.09 fold enrichment (6-mer frequency, TF over GST control) in the experiment with ETV6.
On to GCCGAT, for which the binding signal with ERF was 1.13 fold enrichment (6-mer frequency, TF over GST control); with ETV3L it was 1.07 fold enrichment (6-mer frequency, TF over GST control); with ETV7 it was 1.12 fold enrichment (6-mer frequency, TF over GST control); with ETV3, 1.18 fold enrichment (6-mer frequency, TF over GST control); with ETV6 it was 1.2 fold enrichment (6-mer frequency, TF over GST control).
